# Measurements as given in PubChem BioAssay (Tox21).
# Values joined by “and” are separate entries in the source; they are usually repeats but may differ in a detail not shown here. Identical values can stand only once. Records with an inconclusive call do not appear. Values without a mark were called inactive. Active and inactive are the calls of the source. The call rests on the fitted dose curve; in most records, active means well fitted inhibition curve with a large enough effect in the repeat runs; inconclusive means weak or mixed curves; inactive means no such curve, though single readings can be large or run the other way.
# Assay: qHTS assay to identify small molecule antagonists of the thyroid receptor (TR) signaling pathway (AID 743065); further: nearly all actives have a fitted effect of over 55% in size
# Settings: GH3.TRE-Luc, T3-stimulated luciferase inhibition, 23.5 h; series mostly up to 70.3 µM; activity, negative = inhibition: at the top concentration
# Excerpt: U.S. Tox21 Program National Center for Advancing Translational Sciences [NCATS] NIH Chemical Genomics Center [NCGC] U.S. Environmental Protection Agency [EPA] National Institutes of Environmental Health Sciences [NIEHS] National Toxicology Program [NTP] U.S. Food and Drug Administration [FDA] Tox21 Assay Overview: Thyroid receptor (TR), a nuclear hormone receptor, plays an important role in development, proliferation, differentiation, metabolism, brain function, and cardiovascular system. […] To profile the Tox21 10K compound library in TR signaling, a cell-based GH3-TRE-Luc assay (GH3.TRE-Luc cell line, developed by the laboratory of Dr. Albertinka J. Murk, Wageningen University) was used to measure the inhibition of TR. GH3 (rat pituitary tumor) cells stably expressing a TR activity sensor consisting of two TR response elements and a luciferase reporter gene.
# Tox21 Assay Protocol Summary: GH3.TRE-Luc cells were dispensed at 1500 cells/4 uL/well into 1536-well white solid bottom plates using a Multidrop Combi dispenser (Thermo Fisher Scientific Inc., Waltham, MA). After the assay plates were incubated at 37 C for 4 hours, 23 nL of library compound or DMSO controls was transferred to the assay plates by a pintool station (Kalypsys, San Diego, CA), followed by addition of 1 ul of T3 (1 nM, final concentration in the wells) to stimulate TR transactivation. The assay plates were incubated at 37 C for 23.5 h, and then 1 uL of CellTiter-Fluor reagent (Promega, Madision, WI) of measuring cytotoxicity was added to each well using a Bioraptr Flying Reagent Dispenser (FRD) workstation (Beckman Coulter, Indianapolis, IN, USA). The plates were incubated at 37 C and 5% CO2 for additional 30 min, and fluorescence intensity was measured by a ViewLux plate reader (PerkinElmer, Shelton, CT). For measuring luciferase reporter gene activity, 4 uL of ONE-Glo Luciferase Assay reagent (Promega) was added to each well using a Bioraptr FRD (Beckman Coulter), followed by 30 min incubation at room temperature. The luminescence intensity of plates was recorded by a ViewLux plate reader (PerkinElmer, Shelton, CT).
# On the % scale 0 is the no-effect control and ±100 the full control effect; potency means the concentration at half of the fitted maximal effect.
SMILES,Potency,"activity, negative = inhibition"
N#CSCSc1nc2ccccc2s1,0.864 µM (active),
CSc1ccc2c(c1)N(CCC1CCCCN1C)c1ccccc1S2 (stereo not given),7.5 µM (active) and 9.65 µM (active),
O=C(O)c1cccc(Cl)n1,,-0.675%
NCCCCCCNCCCCCCN,,-17.2%
CCOC(=O)C1=C(C)NC(C)=C(C(=O)OCC)C1c1ccccc1/C=C/C(=O)OC(C)(C)C,10.6 µM (active),
Nc1ccc2cc3ccc(N)cc3nc2c1,5.31 µM (active) and 3.06 µM (active),
CN(C)c1ccc(N=Nc2ccccc2C(=O)O)cc1,9.69 µM (active),
CCOC(=O)N1CCC(=C2c3ccc(Cl)cc3CCc3cccnc32)CC1,11.9 µM (active) and 9.69 µM (active),
Cc1cccc(Br)c1,,0.706% [at 95 µM]
CC(C)(c1cc(Br)c(O)c(Br)c1)c1cc(Br)c(O)c(Br)c1,27.2 µM (active) and 48.4 µM (active) and 51.6 µM (active),
ClC/C=C\CCl,,0.721% [at 95 µM]
CCCCCCCC/C=C\CCCCCCCC(=O)OCCOC(=O)CCCCCCC/C=C\CCCCCCCC,,-9.1% [at 95 µM]
Cc1c(C)n(Cc2ccccc2)c2ccc(C(=O)OCCN(C)C)cc12,10.6 µM (active),
CCCSS/C(CCO)=C(\C)N(C=O)Cc1cnc(C)nc1N,23.7 µM (active),
CNCC[C@H](Oc1cccc2ccccc12)c1cccs1,7.5 µM (active),
Oc1ccc(-c2ccc(O)cc2)cc1,,0% [at 95 µM]
C=CC(=O)OCC(O)COc1ccccc1 (stereo not given),48.6 µM (active),
CCNc1nc(NC(C)CC)nc(OC)n1 (stereo not given),,0.0383%
O[C@@H](c1cc(C(F)(F)F)nc2c(C(F)(F)F)cccc12)[C@H]1CCCCN1,5.96 µM (active),
CN(C)CCCN1c2ccccc2CCc2ccccc21,23.7 µM (active),

SMILES,Potency,"activity, negative = inhibition"
C[C@@H]1CC[C@H]2C(C)(C)[C@H]3C[C@@]12CC[C@@]3(C)O,54.4 µM (active),
COC(=O)NCCC[Si](OC)(OC)OC,,4.25%
CCC(C)c1cc([N+](=O)[O-])cc([N+](=O)[O-])c1OC(=O)OC(C)C (stereo not given),21.7 µM (active),
CCN(CC)CCNc1ccc(CO)c2sc3ccccc3c(=O)c12,1.06 µM (active),
COc1cc(C(=O)NS(=O)(=O)c2ccccc2C)ccc1Cc1cn(C)c2ccc(NC(=O)OC3CCCC3)cc12,26.6 µM (active),
Cc1cn[nH]c1,,6.43%
CN(C)c1ccc(N=NS(=O)(=O)O)cc1,,-0.0116%
CCN(CC)CCSC(=O)C(c1ccccc1)c1ccccc1,26.6 µM (active),
C=CC(=C)CCC=C(C)C,,9.85%
Nc1ncnc2c1ncn2[C@@H]1O[C@H](COP(=O)(O)O)[C@@H](O)[C@H]1O,,3.82%
CCOC(=O)[C@@](C)(N)Cc1ccc(O)c(O)c1,,0.0016% [at 32.5 µM]
O=C(Nc1ccc(Cl)c(Cl)c1)c1cc(Cl)cc(Cl)c1O,2.17 µM (active),
c1ccc(Sc2ccccc2)cc1,,-1.08%
CC1=C(/C=C/C(C)=C/C=C/C(C)=C/C(=O)Nc2ccc(O)cc2)C(C)(C)CCC1,5.96 µM (active) and 7.89 µM (active),
NC(=O)c1ccccc1N,,1.29% [at 95 µM]
CCN(CC)CCCN(c1ccccc1)C1Cc2ccccc2C1,2.11 µM (active),
Cc1nc(Nc2ncc(C(=O)Nc3c(C)cccc3Cl)s2)cc(N2CCN(CCO)CC2)n1,18.8 µM (active),
CC(C)OC(=O)c1cc(C(=O)OC(C)C)cc([N+](=O)[O-])c1,,20.5% [at 95 µM]
CN1CCN(C2Cc3ccccc3Sc3ccc(Cl)cc32)CC1 (stereo not given),9.44 µM (active),
Cc1cc2c(C(C)C)c(O)c(O)c(C=O)c2c(O)c1-c1c(C)cc2c(C(C)C)c(O)c(O)c(C=O)c2c1O,9.44 µM (active),
